This passage reports outcome results from PubChem BioAssay (NCATS).

The structures appear in SMILES notation. Records with an inconclusive call do not appear. Activity calls are given as the source filed them. Calls follow the shape of the dose curve; as a rule, active = well fitted curve in the direction sought with a large enough effect; inconclusive = small, poorly fitted or top-dose-only effect, or another doubt; inactive = no such curve, though single readings can be large or run the other way.

The test deals with Calcium and integrin-binding protein 1 (Homo sapiens) (UniProt Q99828). Description: Validation qHTS for Identification of Calcium Integrin Binding protein 1 (CIB1) Competitor (AID 1508618). Conditions: CIB1-GST / FITC-alphaIIb peptide fluorescence polarization; series mostly up to 114 µM. The procedure, abridged: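 Fluorescence polarization with 1 uM CIB1-GST and 100 nM FITC-alphaIIb peptide in HEPES pH 7.4, NaCl, 5 mM CaCl2, Tween20. Compounds at up to 114 uM final, preincubated with protein 15 min; read after 15 min more at RT.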
Calcium and integrin-binding protein 1 (Homo sapiens), sequence (Q99828 whole entry, looked up): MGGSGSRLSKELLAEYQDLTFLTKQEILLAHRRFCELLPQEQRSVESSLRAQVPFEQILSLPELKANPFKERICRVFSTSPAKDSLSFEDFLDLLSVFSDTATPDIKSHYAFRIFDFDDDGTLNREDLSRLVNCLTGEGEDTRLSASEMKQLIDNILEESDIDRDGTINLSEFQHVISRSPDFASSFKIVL
Consider `O=[N+]([O-])c1ccc(CNc2nc(NCc3cccc(C(F)(F)F)c3)nc3nc[nH]c23)cc1`, for which the result was inactive.

`O=C(Nc1ccncc1)c1cc([N+](=O)[O-])ccc1Cl`: the result was inactive.

With `COC(=O)C1=C(C)NC(C)=C(C(=O)OC)C1c1cccc(NC(=O)NCCCN2CCC(c3cccc(OC)c3)CC2)c1`, the outcome was inactive.

Regarding `CCN(CC)CCCCNc1ncc2cc(-c3c(Cl)cccc3Cl)c(NC(=O)NC(C)(C)C)nc2n1`, the result was inactive.

For `Fc1ccc2[nH]c(CN3CCN(c4ccccn4)CC3)cc2c1`, the result was inactive.

For the compound `O=C(Nc1ccc2c(c1)CCN(Cc1ncn[nH]1)C2)c1ccccc1-c1ccc(C(F)(F)F)cc1`, the outcome was inactive.

With `N[C@H](CCCP(=O)(O)O)C(=O)O`, the outcome was inactive.

`CCNc1nc2c(ncn2[C@H]2C[C@H](O)[C@@H](CO)O2)c(=O)[nH]1`: the outcome was inactive.

On to `CCCCN(CC)c1nc(C)nc2c1c(C)cn2-c1c(C)cc(C)cc1C`, for which the result was inactive.

As for `CN(CCCOc1ccc(Cc2ccccc2)cc1)CCC(=O)O`, the result was inactive.

As for `O=C(Nc1ccc2[nH]ncc2c1)C1CCC1`, the result was inactive.

Consider `CS(=O)(=O)c1ccc(-n2nc(C(F)(F)F)cc2-c2ccc(F)cc2)cc1`, for which the outcome was inactive.
